From PubChem BioAssay come the findings set out here.

Molecules are shown by their SMILES. Where “and” joins values, the source holds several entries; their conditions need not be identical. Equal entries are not always repeated. Inconclusive results are not listed. Calls of active or inactive are those of the source.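 Rule for the calls, unless noted: active = compounds whose cell count with miR-34 switched on is under 0.7 times the count with it off; inactive = the rest.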

A short description of experiment [1]: liver-stage malaria parasite growth inhibition, primary screen, cell-based, HepG2, luciferase luminescence, HepG2 viability (AID 624349; in the data active = parasite load remaining mostly below about 12%, no sharp cut-off; inactive = mostly above about 10%;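 note: 100% = mean of DMSO negative control wells on the same plate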). As to conditions: P. berghei liver stage in HepG2, luciferase luminescence, concentration not given here; parasite load remaining: stronger effect = lower value; viability: measured here: HepG2 viability without parasites.
The nature of experiment [2]: sensitizers of A549 cells to miR-34 induction, primary screen, imaging, A549 dox-inducible miR-34, nuclei and caspase counts (AID 1347080). Conditions: A549 miR-34 inducible, Hoechst nuclei count, 48 h.
Experiment [3] is described as follows: survival rescue of mitochondrial mutant cells in low glucose, primary screen, MELAS cybrids, Rieske KO mouse fibroblasts, CellTiter-Glo (AID 1508586;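 active = mean z-score across replicates of 1.96 or higher in either the MELAS or the Rieske mutant cell line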;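 note: z relative to plate mean and SD of compound and empty wells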).
Experiment [4] concerns the target NAD(+) hydrolase SARM1 (Homo sapiens) (UniProt Q6SZW1). The experiment is described as follows: SARM1 TIR NADase inhibitors, cell lysate, NAD-Glo luminescence (AID 1508614;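 active = compound whose remaining NAD level is above about 45 nM, limit read from the data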;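 note: higher remaining NAD means stronger inhibition of SARM1 NADase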). Conditions: SAM-TIR HEK293T lysate NADase, at 1 µM, stronger effect = higher value.
For experiment [5], the target named is Mitogen-activated protein kinase 7 (Homo sapiens) (UniProt Q13164). The experiment is described as follows: ERK5 transactivation activators in reporter cells, primary screen, cell-based, HTS (AID 1508626;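 active = luciferase signal above three times the same-plate solvent-only control wells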;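 note: luciferase driven by Gal4-ERK5 fusion binding five Gal4 sites before minimal TATA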). Conditions: HeLa Gal4-ERK5 transactivation, 18 h, at 5 µM, stronger effect = higher value.
The nature of experiment [6]: viability rescue of complex I mutant cybrids, primary screen, cell-based, galactose medium, ATP luminescence (AID 1645843;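 active = z-score of at least 1.8 in each of two replicates, scored against plate mean and spread of sample wells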;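 note: positive z means more ATP and so rescue of galactose-driven cybrid death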). Conditions: complex I mutant cybrid cells, 72 h, stronger effect = higher value.
Experiment [7] has as its target ATP-dependent translocase ABCB1 (Homo sapiens) (UniProt P08183). The experiment is described as follows: MDR1 (ABCB1) efflux transporter inhibition, cell-based (AID 377; in the data active = fluorescence slope change above about 50%). As to conditions: MDR1-expressing cells, fluorescent substrate accumulation slope; stronger effect = higher value; concentration not given here.
Experiment [8] can be described thus: hESC survival regulators, cell-based (AID 493140; call rule not given here;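 note: cells exposed to compounds for four days before counting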). Conditions: human embryonic stem cell survival screen; stronger effect = higher value.
Setting [9] is: measured here: relative caspase fold change +Dox/-Dox.
Where [10] appears, read: measured here: total cells with miR-34 induction, stronger effect = lower value.
Where [11] appears, read: measured here: total cells without miR-34 induction.
Setting [12] is: MELAS cybrid survival, CellTiter-Glo 48 h, stronger effect = higher value.
Where [13] appears, read: Rieske KO mouse fibroblast survival, CellTiter-Glo 72 h.
The mark [14] stands for this setting: stronger effect = lower value, cell number ratio, induced over uninduced.

ATP-dependent translocase ABCB1 (Homo sapiens), sequence (P08183 whole entry, looked up): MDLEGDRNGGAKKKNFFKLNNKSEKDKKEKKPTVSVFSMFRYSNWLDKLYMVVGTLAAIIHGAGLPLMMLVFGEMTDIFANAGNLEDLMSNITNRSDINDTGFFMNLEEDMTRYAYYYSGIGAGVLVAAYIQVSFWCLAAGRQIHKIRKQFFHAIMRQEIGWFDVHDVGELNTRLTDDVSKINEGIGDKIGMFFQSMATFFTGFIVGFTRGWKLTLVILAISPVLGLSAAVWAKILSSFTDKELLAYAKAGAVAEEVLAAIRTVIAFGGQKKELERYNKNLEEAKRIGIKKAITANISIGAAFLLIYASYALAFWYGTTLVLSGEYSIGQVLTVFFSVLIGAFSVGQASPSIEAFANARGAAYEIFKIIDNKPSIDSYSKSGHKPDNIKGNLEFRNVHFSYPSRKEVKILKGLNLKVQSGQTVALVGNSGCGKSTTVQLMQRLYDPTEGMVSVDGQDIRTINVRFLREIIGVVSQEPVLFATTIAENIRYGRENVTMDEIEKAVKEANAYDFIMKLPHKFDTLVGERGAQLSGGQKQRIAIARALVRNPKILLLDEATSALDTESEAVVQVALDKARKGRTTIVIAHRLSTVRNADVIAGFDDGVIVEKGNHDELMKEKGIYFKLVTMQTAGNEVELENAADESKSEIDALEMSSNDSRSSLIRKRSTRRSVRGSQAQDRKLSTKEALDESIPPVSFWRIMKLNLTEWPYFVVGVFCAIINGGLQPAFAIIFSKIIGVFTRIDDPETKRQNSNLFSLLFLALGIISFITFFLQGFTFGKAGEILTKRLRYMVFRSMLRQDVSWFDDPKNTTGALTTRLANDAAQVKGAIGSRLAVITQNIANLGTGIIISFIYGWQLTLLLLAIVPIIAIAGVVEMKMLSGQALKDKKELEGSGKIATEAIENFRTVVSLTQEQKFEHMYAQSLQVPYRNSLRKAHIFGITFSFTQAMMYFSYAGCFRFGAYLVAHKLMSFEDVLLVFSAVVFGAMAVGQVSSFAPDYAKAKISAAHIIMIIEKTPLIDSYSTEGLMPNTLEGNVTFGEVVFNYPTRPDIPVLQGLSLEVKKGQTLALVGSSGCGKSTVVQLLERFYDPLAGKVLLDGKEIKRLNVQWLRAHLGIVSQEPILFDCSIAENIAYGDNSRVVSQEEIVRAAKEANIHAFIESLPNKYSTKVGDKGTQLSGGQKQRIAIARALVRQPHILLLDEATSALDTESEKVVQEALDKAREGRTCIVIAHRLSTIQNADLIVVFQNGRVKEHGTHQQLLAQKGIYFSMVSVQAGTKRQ
NAD(+) hydrolase SARM1 (Homo sapiens), sequence (Q6SZW1 whole entry, looked up, the tested form may be a part): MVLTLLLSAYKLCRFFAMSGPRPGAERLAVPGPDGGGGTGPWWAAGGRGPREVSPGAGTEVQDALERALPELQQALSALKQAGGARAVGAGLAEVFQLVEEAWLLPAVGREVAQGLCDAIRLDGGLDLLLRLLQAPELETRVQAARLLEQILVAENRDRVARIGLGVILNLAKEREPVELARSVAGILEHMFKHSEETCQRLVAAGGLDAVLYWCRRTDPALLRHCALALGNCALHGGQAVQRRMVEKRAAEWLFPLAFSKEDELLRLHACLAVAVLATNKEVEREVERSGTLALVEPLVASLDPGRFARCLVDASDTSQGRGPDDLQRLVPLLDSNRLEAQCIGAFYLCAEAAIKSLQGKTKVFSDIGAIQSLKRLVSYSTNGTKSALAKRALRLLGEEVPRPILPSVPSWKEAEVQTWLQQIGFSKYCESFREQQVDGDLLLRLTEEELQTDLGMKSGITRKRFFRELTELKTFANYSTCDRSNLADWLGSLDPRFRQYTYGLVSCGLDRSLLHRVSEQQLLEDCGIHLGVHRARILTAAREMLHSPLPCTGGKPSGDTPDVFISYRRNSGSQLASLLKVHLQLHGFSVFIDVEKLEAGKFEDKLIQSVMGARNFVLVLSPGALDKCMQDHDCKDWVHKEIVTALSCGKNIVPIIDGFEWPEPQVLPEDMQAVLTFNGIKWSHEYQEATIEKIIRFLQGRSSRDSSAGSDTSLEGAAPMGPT
Mitogen-activated protein kinase 7 (Homo sapiens), sequence (Q13164 whole entry, looked up, the tested form may be a part): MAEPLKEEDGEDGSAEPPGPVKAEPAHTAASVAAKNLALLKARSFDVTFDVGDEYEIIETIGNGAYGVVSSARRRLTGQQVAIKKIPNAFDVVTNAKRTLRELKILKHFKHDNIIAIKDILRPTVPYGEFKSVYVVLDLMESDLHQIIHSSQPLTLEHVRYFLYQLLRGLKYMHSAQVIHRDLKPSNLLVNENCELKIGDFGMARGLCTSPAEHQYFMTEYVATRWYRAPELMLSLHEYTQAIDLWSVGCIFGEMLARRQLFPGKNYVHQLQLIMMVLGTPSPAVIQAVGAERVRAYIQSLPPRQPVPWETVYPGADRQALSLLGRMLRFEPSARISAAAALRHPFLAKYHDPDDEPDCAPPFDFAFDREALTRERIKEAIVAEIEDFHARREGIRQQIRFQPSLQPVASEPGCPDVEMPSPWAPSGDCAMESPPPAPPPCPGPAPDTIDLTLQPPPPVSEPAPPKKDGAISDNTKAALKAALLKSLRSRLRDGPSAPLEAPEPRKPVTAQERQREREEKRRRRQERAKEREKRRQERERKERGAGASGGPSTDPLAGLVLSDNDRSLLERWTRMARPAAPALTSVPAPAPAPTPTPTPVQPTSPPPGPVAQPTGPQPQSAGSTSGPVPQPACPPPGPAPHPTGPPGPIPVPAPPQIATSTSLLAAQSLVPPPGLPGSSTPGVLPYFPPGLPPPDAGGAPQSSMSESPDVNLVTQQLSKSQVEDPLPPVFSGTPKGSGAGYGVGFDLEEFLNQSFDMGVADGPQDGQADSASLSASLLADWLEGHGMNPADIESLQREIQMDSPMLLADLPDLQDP

As a reminder, the viability is a read-out of living cells in per cent, often relative to untreated cells. Take `CN1C[C@H](C(=O)N[C@]2(C)O[C@@]3(O)[C@@H]4CCCN4C(=O)[C@H](Cc4ccccc4)N3C2=O)C=C2c3cccc4[nH]cc(c34)C[C@H]21`: the parasite load remaining in experiment [1] is 33.4% (inactive). Moreover, the viability in experiment [1] turned out to be 106%. Moreover, the fold change is 0.866 (inactive) in experiment [2] (stronger effect = lower value) and 1.34 in experiment [2] (setting [9]). For the same compound, the cell count came out at 8820 in experiment [2] (setting [10]) and 10200 in experiment [2] (setting [11]). Also, the z-score in experiment [3] (setting [12]) was -0.409 (inactive); in experiment [3] (setting [13]), -0.32; in experiment [6] it was 1.08 (inactive). In addition, the remaining NAD in experiment [4] was 10 nM (inactive). Besides, in experiment [5], the luciferase signal is 80 AU (inactive).

`C=C(C)[C@@H]1C2C(=O)O[C@H]1[C@H]1OC(=O)[C@@]34OC3C[C@]2(O)[C@@]14C` (stereo partly drawn): in experiment [1], the parasite load remaining was 103% (inactive). Moreover, the viability in experiment [1] amounted to 99.2%. The values for the fold change in experiment [2] (setting [14]) and in experiment [2] (setting [9]) were 0.887 (inactive) and 0.911, respectively. Besides, the cell count worked out at 8720 in experiment [2] (setting [10]) and 9830 in experiment [2] (setting [11]). In addition, the z-score is 0.399 (inactive) in experiment [3] (setting [12]) and 0.218 in experiment [3] (setting [13]).

Consider `C[C@]12CC[C@H](O)C[C@H]1CC[C@@H]1[C@@H]2CC[C@]2(C)[C@@H](C3=CC(=O)OC3)CC[C@]12O`, for which the fluorescence slope change in experiment [7] is 80.1% (active). Moreover, the survival in experiment [8] was 11.7 (inactive). The parasite load remaining in experiment [1] was -9.15% (inactive) and 10.4% (inactive). Besides, the viability in experiment [1] was 40.6% and 30.9%. The fold change is 0.981 (inactive) in experiment [2] (stronger effect = lower value) and 1.54 in experiment [2] (setting [9]). Besides, the cell count in experiment [2] (setting [10]) worked out at 557; in experiment [2] (setting [11]) it was 568. In addition, the z-score in experiment [3] (setting [12]) was -0.147 (inactive); in experiment [3] (setting [13]) it was 0.0544.

`C/C=C/N1CC[C@]23CCCC[C@H]2[C@H]1Cc1ccc(O)cc13`: in experiment [1], the parasite load remaining is 46.3% (inactive). For the same compound, the viability in experiment [1] amounted to 104%. Besides, the fold change was 0.904 (inactive) in experiment [2] (stronger effect = lower value) and 1.04 in experiment [2] (setting [9]). Moreover, the cell count came out at 9380 in experiment [2] (setting [10]) and 10400 in experiment [2] (setting [11]). For the same compound, the z-score in experiment [3] (setting [12]) was -1.07 (inactive); in experiment [3] (setting [13]), -0.504; in experiment [6], 0.26 (inactive).

As to `C[C@]12CCC3C4CCC(=O)C=C4CCC3C1CCC2O` (stereo partly drawn), the values for the fold change in experiment [2] (stronger effect = lower value) and in experiment [2] (setting [9]) were 0.894 (inactive) and 1.48, respectively. The cell count in experiment [2] (setting [10]) turned out to be 7980; in experiment [2] (setting [11]) it was 8920. Further, the z-score in experiment [6] is -0.31 (inactive).

Consider `CCC1=C[C@@H]2CN3CCc4c([nH]c5ccccc45)[C@@](C(=O)OC)(C2)[C@@H]13`, for which, in experiment [1], the parasite load remaining was 9.8% (inactive). In experiment [1], the viability stood at 47.4%. The fold change in experiment [2] (setting [14]) is 0.949 (inactive) and 0.823 (inactive); in experiment [2] (setting [9]), 1.22 and 0.88. The cell count is 8480 and 6230 in experiment [2] (setting [10]); 8930 and 7580 in experiment [2] (setting [11]). Besides, the z-score in experiment [3] (setting [12]) is -0.196 (inactive) and 0.501 (inactive); in experiment [3] (setting [13]), -0.315 and -0.157.

In the case of `CCOC(=O)c1cncn1[C@@H](C)c1ccccc1`, in experiment [1], the parasite load remaining is 94.8% (inactive). Further, in experiment [1], the viability worked out at 128%. The values for the fold change in experiment [2] (stronger effect = lower value) and in experiment [2] (setting [9]) were 0.937 (inactive) and 0.906, respectively. In addition, the values for the cell count in experiment [2] (setting [10]) and in experiment [2] (setting [11]) were 8390 and 8960, respectively. In addition, the z-score was -0.428 (inactive) in experiment [3] (setting [12]) and -0.415 in experiment [3] (setting [13]).

On to `CCC1(C)CC(=O)NC(=O)C1`, for which the survival in experiment [8] is 3.92 (inactive). For the same compound, the parasite load remaining in experiment [1] was 94.7% (inactive). For the same compound, the viability in experiment [1] amounted to 101%. The fold change in experiment [2] (stronger effect = lower value) was 0.856 (inactive) and 0.868 (inactive); in experiment [2] (setting [9]) it was 1.33 and 1.2. Further, the cell count is 8070 and 7990 in experiment [2] (setting [10]); 9420 and 9200 in experiment [2] (setting [11]). The z-score in experiment [3] (setting [12]) is -0.143 (inactive) and 0.0597 (inactive); in experiment [3] (setting [13]), -0.288 and -0.916.

As for `C[C@]12CC(=CO)C(=O)CC1CCC1C2CC[C@@]2(C)C1CC[C@]2(C)O` (stereo partly drawn), the figures for the fold change in experiment [2] (stronger effect = lower value) and in experiment [2] (setting [9]) were 0.96 (inactive) and 2.87, respectively. For the same compound, the cell count in experiment [2] (setting [10]) is 9400; in experiment [2] (setting [11]) it was 9790. Also, in experiment [6], the z-score is -1.14 (inactive).
